Only some compounds are listed: those with a hit (about 19% of all), similar ones and a draw of the others.
HT1080-NT tox = kills 2HG-producing HT-1080-NT fibrosarcoma cells; AID 686970; Potency, µM (titrated, usually from 46.1 µM), without a hit: at the highest dose activity, negative = less viability, actives largely listed as cytotoxic; HT-1080-NT fibrosarcoma viability, CellTiter-Glo ATP luminescence, 48 h; 360,000 compounds, 1.6% hits;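 further: NT is the 2HG producing partner of a matched IDH1 knockdown line; potency means the concentration at half of the fitted maximal effect; 0% = DMSO-treated cells and -100% = media-only wells without cells; nearly all actives have a fitted effect of over 55% in size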
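Viability by CellTiter-Glo luminescence after 48 h compound exposure at 37C of HT-1080-NT cells (750/well, RPMI, 5% FBS). % activity scaled between DMSO wells and medium-only wells, then curve-fitted and categorized by curve class.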
HT1080 IDH1KD tx = toxicity to HT-1080 IDH1 knockdown cells (counter line); 360,000 compounds, 2% hits; Potency, µM (series often up to 46.1 µM), for inactives: top-dose activity, negative = toxicity, most hits filed as cytotoxic; AID 686971; HT-1080 IDH1 knockdown viability, ATP luminescence, 48 h;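 further: potency means the concentration at half of the fitted maximal effect; 0% = DMSO wells and -100% = cell-free medium wells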
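In this qHTS, HT-1080 cells depleted of IDH1 are exposed for 48 h at 37 °C to compound titrations. Toxicity is scored from CellTiter-Glo luminescence, with DMSO as full viability and medium alone as none.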
IL-1B inflam inh = inhibitors of inflammasome signaling (IL-1 beta secretion). 360,000 compounds, 4.7% hits. activity change, % at 57.5 µM. THP-1 LPS/ATP IL-1B secretion, AlphaLISA, 16 h; active compounds read low; in the data active means activity change below about -50%; inconclusive means mostly about -30% to -49%
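THP-1 cells pretreated 1 hr with compounds (up to 57.5 uM final), then stimulated with LPS (250 ng/mL final) plus ATP (1.25 mM final); secreted IL-1B measured by AlphaLISA after 16 hr, decreased signal indicating inhibition.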
DT40 TDP1 CPT = growth inhibition of DT40 Tdp1-/-;hTDP1 cells with camptothecin (screen for TDP1 inhibitors) | chicken DT40 Tdp1-/-;hTDP1 cells + 20 nM CPT, ATP luminescence, 48 h | Potency, µM (doses to about 46.2 µM), without a hit: at the top dose activity change, negative = growth inhibition, hits mostly inhibitors | 420,000 compounds, 12% hits; further: potency means the concentration at half of the fitted maximal effect; nearly all actives have a fitted effect of over 55% in size
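Chicken DT40 Tdp1-/- cells complemented with human TDP1, 400 cells/well, exposed to compounds plus 20 nM camptothecin for at least 48 h at 37 C; viability read as ATP content by CellTiter-Glo luminescence.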
DT40 TDP1 no CPT = qHTS for Inhibitors of human tyrosyl-DNA phosphodiesterase 1 (TDP1): qHTS in cells in absence of CPT; DT40 Tdp1-/- hTDP1 cells, no CPT, ATP luminescence, 48 h; Potency, µM (doses to about 46.2 µM), for inactives: at the top dose activity change, negative = growth inhibition, hits mostly inhibitors; 420,000 compounds, 15% hits; AID 686978, 2013; further: potency means the concentration at half of the fitted maximal effect; nearly all actives have a fitted effect of over 55% in size
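Stably hTDP1-transfected Tdp1-null chicken DT40 cells were treated with library compounds minus camptothecin and grown for at least 48 hr at 37 °C, after which cellular ATP was quantified by luminescence.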
The depositor's hits bear a star; [ ] = another dose, or the depositor's remark. Unless noted, the call rests on the fitted dose curve; in most records, active means well fitted curve in the direction sought with a large enough effect; inconclusive means small, poorly fitted or top-dose-only effect, or another doubt; inactive means no such curve, though single readings can be large; an effect the other way counts as inactive or inconclusive. Unless noted, on the % scale 0 is the no-effect control and ±100 the full control effect.

What do the screens show for `CCOC(=O)c1cc2c(C)[nH]c(C)c2cc(C(=O)OCC)c1=O`?
HT1080-NT tox: -1%; HT1080 IDH1KD tx: -4%; IL-1B inflam inh: -16; DT40 TDP1 CPT: inconclusive; DT40 TDP1 no CPT: 7.3µM*

Results for Nc1cccc(Nc2nc(OC(C(F)(F)F)C(F)(F)F)nc(OC(C(F)(F)F)C(F)(F)F)n2)c1 ?
HT1080-NT tox: inconclusive; HT1080 IDH1KD tx: inconclusive; IL-1B inflam inh: -89*; DT40 TDP1 CPT: 21µM*; DT40 TDP1 no CPT: 23µM*

What do the screens show for `Cc1cc(C)cc(N(C(=O)CCC(=O)Nc2cc(C)on2)C(C(=O)NC2CCCC2)c2ccco2)c1` (stereo not drawn)?
HT1080-NT tox: -2%; HT1080 IDH1KD tx: -3%; IL-1B inflam inh: -5; DT40 TDP1 CPT: inconclusive; DT40 TDP1 no CPT: 21µM*

What do the screens show for `CCc1ccc(NC(=O)Cn2nc(C(=O)O)c3ccccc3c2=O)cc1`?
HT1080-NT tox: -5%; HT1080 IDH1KD tx: 1%; IL-1B inflam inh: 0; DT40 TDP1 CPT: -13%; DT40 TDP1 no CPT: -9%

Results for COc1ccccc1C(=O)NCCC(=O)Nc1cccc(S(=O)(=O)N2CCCC2)c1 ?
HT1080-NT tox: 0%; HT1080 IDH1KD tx: 7%; IL-1B inflam inh: -21; DT40 TDP1 CPT: -26%; DT40 TDP1 no CPT: inconclusive

How did Cc1nc(/N=C(\N)N(C)C)[nH]c(=O)c1C do in these assays?
HT1080-NT tox: 16%; HT1080 IDH1KD tx: 2%; IL-1B inflam inh: -17; DT40 TDP1 CPT: 6%; DT40 TDP1 no CPT: 2%

Results for COc1ccc(/C=C/C(=O)O)cc1COc1ccccc1C ?
HT1080-NT tox: 6%; HT1080 IDH1KD tx: 10%; IL-1B inflam inh: 25; DT40 TDP1 CPT: -15%; DT40 TDP1 no CPT: -23%

How did CCCCn1nnnc1C(c1cc2ccccc2o1)N1CCN(C/C=C/c2ccccc2)CC1 (stereo not drawn) do in these assays?
HT1080-NT tox: inconclusive; HT1080 IDH1KD tx: inconclusive; IL-1B inflam inh: -11; DT40 TDP1 CPT: 21µM*; DT40 TDP1 no CPT: 16µM*

Results for COc1ccc(-c2cc(NC=O)c3ncc(-c4cccc(C(F)(F)F)c4)n3c2)c(OC)c1 ?
HT1080-NT tox: inconclusive; HT1080 IDH1KD tx: 13µM*; IL-1B inflam inh: -27; DT40 TDP1 CPT: 18µM*; DT40 TDP1 no CPT: 15µM*

What do the screens show for `O=C(c1ccccc1)N1CCN(c2ccc(Cl)cc2)CC1`?
HT1080-NT tox: -1%; HT1080 IDH1KD tx: 7%; IL-1B inflam inh: -3; DT40 TDP1 CPT: inconclusive; DT40 TDP1 no CPT: inconclusive

What do the screens show for `COc1ccccc1CCNC(=O)c1cc2c(=O)n3cccc(C)c3nc2n1C`?
DT40 TDP1 CPT: -26%; DT40 TDP1 no CPT: -27%

How did COc1ccccc1NC(=O)N1c2ccccc2Sc2ccccc21 do in these assays?
DT40 TDP1 CPT: 15µM*; DT40 TDP1 no CPT: 15µM*

Results for O=C(COc1ccccc1F)Nc1ccccc1C(=O)OCc1cc(=O)n2nc(C3CC3)sc2n1 ?
DT40 TDP1 CPT: -6%; DT40 TDP1 no CPT: -16%

Results for O=C(Nc1ccc2c(c1)OCO2)c1n[nH]c(=O)c2ccccc12 ?
HT1080-NT tox: -45%; HT1080 IDH1KD tx: -26%; IL-1B inflam inh: 0; DT40 TDP1 CPT: -17%; DT40 TDP1 no CPT: -1%

How did COc1ccc(C2=Nc3cccc4cccc(c34)N2)cc1 do in these assays?
HT1080-NT tox: 10%; HT1080 IDH1KD tx: 8%; IL-1B inflam inh: 17; DT40 TDP1 CPT: inconclusive; DT40 TDP1 no CPT: 16µM*

What do the screens show for `N#CC1(NC(=O)COC(=O)c2nc(Cl)c(Cl)c(N)c2Cl)CCCCC1`?
HT1080-NT tox: 14%; HT1080 IDH1KD tx: 8%; IL-1B inflam inh: 29; DT40 TDP1 CPT: -2%; DT40 TDP1 no CPT: 0%

How did COc1ccc(/C=N/Nc2cc(N3CCOCC3)ncn2)c(OC)c1 do in these assays?
HT1080-NT tox: 10%; HT1080 IDH1KD tx: 0%; IL-1B inflam inh: -29; DT40 TDP1 CPT: 4%; DT40 TDP1 no CPT: -21%

Results for CCCSc1nc2sc3c(c2c(=O)[nH]1)CC(C)CC3 (stereo not drawn) ?
HT1080-NT tox: -7%; HT1080 IDH1KD tx: 13%; IL-1B inflam inh: 11; DT40 TDP1 CPT: inconclusive; DT40 TDP1 no CPT: 16µM*

How did O=C(c1cc(-c2ccccc2Cl)nc2ccccc12)N1CCC1 do in these assays?
HT1080-NT tox: 1%; HT1080 IDH1KD tx: 4%; IL-1B inflam inh: 18; DT40 TDP1 CPT: -28%; DT40 TDP1 no CPT: inconclusive

How did CCCCC(=O)c1ccc(OC(=O)c2ccc([N+](=O)[O-])cc2)cc1 do in these assays?
HT1080-NT tox: 6%; HT1080 IDH1KD tx: 9%; IL-1B inflam inh: 1; DT40 TDP1 CPT: -27%; DT40 TDP1 no CPT: -16%

What do the screens show for `O=C(Oc1ccccc1C(=O)Nc1ccccc1)c1ccc(Br)c([N+](=O)[O-])c1`?
HT1080-NT tox: inconclusive; HT1080 IDH1KD tx: inconclusive; IL-1B inflam inh: -73*; DT40 TDP1 CPT: -21%; DT40 TDP1 no CPT: inconclusive

How did COc1ccc(-c2c(C)nn3c(N4CCCCCC4)cc(C)nc23)cc1OC do in these assays?
HT1080-NT tox: inconclusive; HT1080 IDH1KD tx: inconclusive; IL-1B inflam inh: -82*; DT40 TDP1 CPT: 23µM*; DT40 TDP1 no CPT: 26µM*

What do the screens show for `COc1ccc(S(=O)(=O)NC(C)(C)CO)cc1-c1nnc2c3ccccc3c(C)nn12`?
DT40 TDP1 CPT: 8%; DT40 TDP1 no CPT: -21%

How did O=S1OCCN1c1ccccc1 (stereo not drawn) do in these assays?
HT1080-NT tox: -6%; HT1080 IDH1KD tx: 19%; IL-1B inflam inh: 4; DT40 TDP1 CPT: -13%; DT40 TDP1 no CPT: -7%

Results for Cc1cc(C)cc(NS(=O)(=O)c2ccc(-c3cnc(C4CC4)o3)cc2)c1 ?
HT1080-NT tox: 1.3µM*; HT1080 IDH1KD tx: 0.65µM*; IL-1B inflam inh: 24; DT40 TDP1 CPT: 0.82µM*; DT40 TDP1 no CPT: 0.82µM*

How did CCCCNc1c(-c2ccc(-c3cccc(Cl)c3)cc2)nc2ccc(Cl)cn12 do in these assays?
HT1080-NT tox: 11%; HT1080 IDH1KD tx: 19%; IL-1B inflam inh: -7; DT40 TDP1 CPT: inconclusive; DT40 TDP1 no CPT: inconclusive

Results for CCNC(=O)C1CCCN(c2nn3cc(-c4ccc(C)cc4)nc3s2)C1 (stereo not drawn) ?
DT40 TDP1 CPT: 18µM*; DT40 TDP1 no CPT: 23µM*

Screens: PubChem BioAssay, National Center for Advancing Translational Sciences (NCATS)
